Reference: paper PMC11995724, “Antibiotic target discovery by integrated phenotypic and activity-based profiling of electrophilic fragments” (Cell chemical biology, 2025)
The whole screen tested about 3,200 compounds, of which about 75 (2%) showed an effect of 50% or more. The list comes from a sample in which strong results are over-represented; it also holds similar structures and randomly drawn compounds.

What follows are molecules tested on T1, S. aureus MSSA476. Details: relative growth, OD600, TSB; 25 µM; inhibitor.
T1 construct: MSSA476
Set-up: species or system S. aureus MSSA476 (TSB) or V. cholerae SAD30 (LB); 384-well bacterial growth screen at 25 uM, OD600 relative to DMSO control

Compared with `CC(Cl)C(=O)NCCc1nnc2n1CCCCC2` (stereo not drawn) [7-D09, 2-chloro-N-(2-{5H,6H,7H,8H,9H-[1,2,4]triazolo[4,3-a]azepin-3-yl}ethyl)propanamide], `CC(Cl)C(=O)NCc1nn(-c2ccccc2)c2c1CCC2` (stereo not drawn) [7-P05, 2-chloro-N-({1-phenyl-1H,4H,5H,6H-cyclopenta[c]pyrazol-3-yl}methyl)propanamide] is lower in “% of control remaining” value: 92.3077% for the first, 91.9937% for the second.

First: O=C(CCl)Nc1cc(-n2cnnn2)ccc1Cl [6-A05, 2-chloro-N-[2-chloro-5-(1H-1,2,3,4-tetrazol-1-yl)phenyl]acetamide]
Second: NC(=O)c1ccc(NC(=O)CCl)cc1 [4-P04, 4-(2-chloroacetamido)benzamide]
The “% of control remaining” value of the first is lower: 78.1951% for the first, 95.2835% for the second.

First: COc1ccc(-c2csc(NC(=O)CCl)n2)c(OC)c1 [4-F12, 2-chloro-N-[4-(2,4-dimethoxyphenyl)-1,3-thiazol-2-yl]acetamide]
Second: COc1ccc(OC)c(-c2csc(NC(=O)CCl)n2)c1 [4-H12, 2-chloro-N-[4-(2,5-dimethoxyphenyl)-1,3-thiazol-2-yl]acetamide]
The “% of control remaining” value of the first is lower: 83.4683% for the first, 86.8985% for the second.

Going from `COc1ccc(-c2csc(NC(=O)CCl)n2)c(O)c1` [4-A11, 2-chloro-N-[4-(2-hydroxy-4-methoxyphenyl)-1,3-thiazol-2-yl]acetamide] to `COc1ccc(-c2csc(NC(=O)CCl)n2)cc1` [4-N06, 2-chloro-N-[4-(4-methoxyphenyl)-1,3-thiazol-2-yl]acetamide], the “% of control remaining” value rises from 1.1434% to 111.291%.

Compared with `O=C(CCl)Nc1nc(-c2ccccc2)cs1` [4-L04, 2-chloro-N-(4-phenyl-1,3-thiazol-2-yl)acetamide], `CCCc1ccc(-c2csc(NC(=O)CCl)n2)cc1` [4-C09, 2-chloro-N-[4-(4-propylphenyl)-1,3-thiazol-2-yl]acetamide] is lower in “% of control remaining” value: 143.306% for the first, 5.717% for the second.

Going from `CC(Cl)C(=O)N1CCN(C(C)c2cccc(C#N)c2)CC1` (stereo not drawn) [7-P22, 3-{1-[4-(2-chloropropanoyl)piperazin-1-yl]ethyl}benzonitrile] to `CC(Cl)C(=O)N1CCCN(C(=O)c2cc(Cl)cn2C)CC1` (stereo not drawn) [7-N07, 2-chloro-1-[4-(4-chloro-1-methyl-1H-pyrrole-2-carbonyl)-1,4-diazepan-1-yl]propan-1-one], the “% of control remaining” value falls from 115.542% to 91.6797%.

Compared with `C=CC(=O)NCCc1nnc(C)s1` [3-G22, N-[2-(5-methyl-1,3,4-thiadiazol-2-yl)ethyl]prop-2-enamide], `C=CCNC(=O)C(C#N)=Cc1sccc1C` [9-P07, 2-cyano-3-(3-methylthiophen-2-yl)-N-(prop-2-en-1-yl)prop-2-enamide] is higher in “% of control remaining” value: 111.45% for the first, 115.955% for the second.

Compared with `C=CC(=O)N(CC)CC(=O)N1CCCC1c1ccc(F)cc1C` (stereo not drawn) [2-F08, N-ethyl-N-{2-[2-(4-fluoro-2-methylphenyl)pyrrolidin-1-yl]-2-oxoethyl}prop-2-enamide], `C=CC(=O)N1CCC(Cn2nc(C)cc2C)CC1` [2-C17, 1-{4-[(3,5-dimethyl-1H-pyrazol-1-yl)methyl]piperidin-1-yl}prop-2-en-1-one] is higher in “% of control remaining” value: 97.1279% for the first, 100.957% for the second.

Compared with `CC(=O)c1cccc(S(=O)(=O)N2CCN(C(=O)CCl)CC2)c1` [4-F05, 1-[4-(3-acetylbenzenesulfonyl)piperazin-1-yl]-2-chloroethan-1-one], `CS(=O)(=O)c1ccc(C(=O)CCl)cc1` [10-I13, 2-chloro-1-(4-methanesulfonylphenyl)ethan-1-one] is lower in “% of control remaining” value: 105.574% for the first, 83.125% for the second.

Going from `CCOc1ccccc1NC(=O)C(C#N)=Cc1c(F)cccc1F` [8-G21, 2-cyano-3-(2,6-difluorophenyl)-N-(2-ethoxyphenyl)prop-2-enamide] to `N#CC(=Cc1ccc2c(c1)OCO2)C(=O)NCc1ccccc1` [8-A09, 3-(1,3-dioxaindan-5-yl)-N-benzyl-2-cyanoprop-2-enamide], the “% of control remaining” value rises from 69.3776% to 113.527%.

Going from `CCc1cnc(N2CCN(C(=O)C(C)Cl)CC2)s1` (stereo not drawn) [7-C20, 2-chloro-1-[4-(5-ethyl-1,3-thiazol-2-yl)piperazin-1-yl]propan-1-one] to `CC(C)n1ccnc1C(=O)CCl` [10-H10, 2-chloro-1-[1-(propan-2-yl)-1H-imidazol-2-yl]ethan-1-one], the “% of control remaining” value falls from 99.2151% to 2.1875%.

Going from `C=CC(=O)N(C)CC(=O)N1CCC2(CC1)CC2c1nnc(C(C)C)o1` (stereo not drawn) [2-N22, N-methyl-N-(2-oxo-2-{1-[5-(propan-2-yl)-1,3,4-oxadiazol-2-yl]-6-azaspiro[2.5]octan-6-yl}ethyl)prop-2-enamide] to `COC(=O)c1c(C(=O)CCl)c(C)n(C(C)C)c1C` [10-K21, methyl 4-(2-chloroacetyl)-2,5-dimethyl-1-(propan-2-yl)-1H-pyrrole-3-carboxylate], the “% of control remaining” value rises from 98.8686% to 119.375%.

First: Cn1ccnc1C(=O)CCl [10-C15, 2-chloro-1-(1-methyl-1H-imidazol-2-yl)ethan-1-one]
Second: CC(=O)Nc1ccc(C(=O)CCl)cc1 [10-O12, N-[4-(2-chloroacetyl)phenyl]acetamide]
The “% of control remaining” value of the first is higher: 93.75% for the first, 6.875% for the second.

First: CC(Cl)C(=O)Nc1ccc(Cl)cc1Cl (stereo not drawn) [4-L17, 2-chloro-N-(2,4-dichlorophenyl)propanamide]
Second: CCCC(=O)Nc1ccc(C(=O)C(C)Cl)cc1 (stereo not drawn) [10-O06, N-[4-(2-chloropropanoyl)phenyl]butanamide]
The “% of control remaining” value of the first is lower: 92.9967% for the first, 121.875% for the second.

Going from `COc1ccccc1NC(=O)c1ccc(NC(=O)CCl)cc1` [4-O17, 4-(2-chloroacetamido)-N-(2-methoxyphenyl)benzamide] to `O=C(CCl)c1ccc(NC(=O)c2ccccc2)cc1` [10-B06, N-[4-(2-chloroacetyl)phenyl]benzamide], the “% of control remaining” value falls from 92.2344% to 0%.

Compared with `CS(=O)(=O)Nc1ccc(C(=O)CCl)cc1` [10-D19, N-[4-(2-chloroacetyl)phenyl]methanesulfonamide], `CS(=O)(=O)NCCc1ccc(C(=O)CCl)cc1` [10-D06, N-{2-[4-(2-chloroacetyl)phenyl]ethyl}methanesulfonamide] is higher in “% of control remaining” value: 28.125% for the first, 79.375% for the second.

First: O=C(CCl)Nc1cccc(NC(=O)c2ccccc2)c1 [6-A03, N-[3-(2-chloroacetamido)phenyl]benzamide]
Second: CC(=O)c1ccc(NC(=O)CCl)cc1 [4-G07, N-(4-acetylphenyl)-2-chloroacetamide]
The “% of control remaining” value of the first is lower: 76.1463% for the first, 93.7589% for the second.

Compared with `NC(=O)Nc1ccc(C(=O)CCl)cc1` [10-J07, [4-(2-chloroacetyl)phenyl]urea], `CC(C)CC(=O)Nc1ccc(C(=O)CCl)cc1` [10-N06, N-[4-(2-chloroacetyl)phenyl]-3-methylbutanamide] is lower in “% of control remaining” value: 55.625% for the first, 1.25% for the second.
